Assay results from PubChem BioAssay (NCATS).
Results filed as inconclusive are left out. Values without a mark were called inactive. Calls of active or inactive are those of the source. Calls follow the shape of the dose curve; as a rule, active = well fitted inhibition curve with a large enough effect; inconclusive = small, poorly fitted or top-dose-only effect; inactive = flat fitted curve, though single readings scatter.

These molecules were tested against Calcium and integrin-binding protein 1 (Homo sapiens) (UniProt Q99828) (assay: Primary qHTS for Identification of Calcium Integrin Binding Protein 1 (CIB1) Competitor (AID 1508620;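 also: GST tagged CIB1 binding a fluorescein labelled alphaIIb integrin peptide tracer; top concentration of the series differs between compounds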)). Details: CIB1-GST / FITC-alphaIIb peptide fluorescence polarization; series mostly up to 57.7 µM; activity change, negative = inhibition: at the top concentration.
Calcium and integrin-binding protein 1 (Homo sapiens), sequence (Q99828 whole entry, looked up): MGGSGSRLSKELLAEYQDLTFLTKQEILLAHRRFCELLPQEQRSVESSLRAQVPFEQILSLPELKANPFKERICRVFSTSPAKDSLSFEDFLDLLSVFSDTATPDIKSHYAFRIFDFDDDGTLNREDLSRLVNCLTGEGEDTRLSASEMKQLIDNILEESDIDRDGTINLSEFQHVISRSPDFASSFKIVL
In short: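 Fluorescence polarization competition: CIB1-GST (1 uM final) preincubated with compound 15 min at room temperature, then FITC-labeled alphaIIb peptide (100 nM final) added for another 15 min. Polarization read at Ex 480/Em 540.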
% is scaled to controls: 0 for no effect and ±100 for the full control effect.

Compound	activity change, negative = inhibition	outcome
COCC1(CO)C(=O)C2CCN1CC2 (stereo not given)	0.394%	–
O=C(Nc1ccncc1)C(=O)c1cn(Cc2ccc(Cl)cc2)c2ccccc12	2.97%	–
CCc1c(C(=O)C(N)=O)c2c(OCC(=O)O)cccc2n1Cc1ccccc1	–	inactive
CCC(=O)OC1CCC2C3CCC4=CC(=O)CC[C@@]4(C)C3CC[C@]12C (stereo not given in full)	-1.42%	–
CC(=CCCC1=CCC(C2=CC(=O)OC2O)OC1O)CCC1=C(C)CCCC1(C)C (stereo not given)	-1.72%	–
C[C@]12Cc3cn[nH]c3C[C@@H]1CC[C@@H]1[C@H]2CC[C@@]2(C)[C@H]1CC[C@]2(C)O	-4.6%	–
Cc1ccccc1-n1c(Cn2ncc3c(N)ncnc32)nc2cccc(C)c2c1=O	–	inactive
O=C(Oc1ccc([N+](=O)[O-])cc1)N1CCC(C(O)(c2ccc3c(c2)OCO3)c2ccc3c(c2)OCO3)CC1	–	inactive
C[C@]12CC[C@H]3[C@@H](CCC4=CC(=O)CC[C@@]43C)[C@H]1CC[C@H]2OC(=O)CCC1CCCC1	1.05%	–
CN1[C@H]2CC(O)C[C@H]1[C@H]1O[C@H]12 (stereo not given in full)	-4.26%	–
C[C@@H]1O[C@@H](O[C@@H]2C=C3CC[C@@H]4[C@@H](CC[C@]5(C)[C@H](c6ccc(=O)oc6)CC[C@@]45O)[C@@]3(C)CC2)[C@H](O)[C@H](O)[C@H]1O	0.817%	–
CCN1CCN(C(=O)Cc2ccc(Nc3ncc(F)c(Nc4ccc(C(=O)Nc5ccccc5Cl)cc4)n3)cc2)CC1	–	inactive
Cc1c(N)nc([C@H](CC(N)=O)NC[C@@H](N)C(N)=O)nc1C(=O)N[C@H](C(=O)N[C@@H](C)[C@H](O)[C@@H](C)C(=O)N[C@@H](C(=O)NCCc1nc(-c2nc(C(=O)NCCC[S+](C)C)cs2)cs1)[C@@H](C)O)C(O[C@H]1O[C@H](CO)[C@H](O)[C@@H](O)[C@@H]1O[C@H]1O[C@H](CO)[C@@H](O)[C@H](OC(N)=O)[C@H]1O)c1cnc[nH]1 (stereo not given in full)	-0.483%	–
C=C[C@@H]1CN2CCC1C[C@@H]2[C@@H](O)c1ccnc2ccccc12 (stereo not given in full)	-1.41%	–
CC(=Cc1csc(C)n1)[C@@H]1C[C@H]2O[C@]2(C)CCC[C@H](C)[C@@H](O)[C@@H](C)C(=O)C(C)(C)[C@@H](O)CC(=O)O1	0.398%	–
C[C@]12CC[C@H](O)CC1=CC[C@H]1[C@H]3CCC(=O)[C@@]3(C)CC[C@@H]12	-2.36%	–
CC[C@H]1C=CC=CC[C@@H](C)[C@H](O)[C@@](C)(O)C(=O)[C@@H](C)[C@H](O)[C@@H](C)C(=O)[C@@H](C)[C@H](O)[C@@H](C)C=CC(=O)O[C@@H]2[C@@H](C)[C@H](CC1)O[C@]1(CC[C@H](C)[C@H](C[C@@H](C)O)O1)[C@H]2C	-3.43%	–
CN(C)NC(=O)CCC(=O)O	0.888%	–
O=c1[nH]c2ccccc2n1C1CCN(Cc2ccc(-c3[nH]c4cc5ncnc5cc4nc3-c3ccccc3)cc2)CC1	-2.47%	–
O=S(=O)(CC1CS1)c1ccc(Oc2ccccc2)cc1 (stereo not given)	-6.2%	–
N#C[C@H](O[C@@H]1O[C@H](CO[C@@H]2O[C@H](CO)[C@H](O)[C@H](O)[C@H]2O)[C@H](O)[C@H](O)[C@H]1O)c1ccccc1	-8.06%	–
C1=C2CCCN[C@H]2[C@@H]2C[C@H]1[C@@H]1CCCCN1C2	-2.32%	–
C[C@H]1CCCC=CC2C[C@H](O)C[C@@H]2[C@H](O)C=CC(=O)O1 (stereo not given in full)	-7.28%	–
C[C@]12CC[C@@H]3[C@@H](CCC4=CC(=O)CC[C@@H]43)[C@@H]1CC[C@@H]2OC(=O)CCc1ccccc1	0.703%	–
Nc1ccc(N=Nc2ccccc2)cc1	-9.37% [at 228 µM]	–
C[C@@H]1CC[C@@]2(OC1)O[C@H]1C[C@H]3[C@@H]4CC=C5C[C@@H](O[C@@H]6O[C@H](CO)[C@@H](O[C@@H]7O[C@@H](C)[C@H](O)[C@@H](O)[C@@H]7O)[C@H](O)[C@@H]6O[C@@H]6O[C@@H](C)[C@H](O)[C@@H](O)[C@@H]6O)CC[C@]5(C)[C@@H]4CC[C@]3(C)[C@@H]1[C@H]2C	4.92%	–
C[C@H]([C@H](O)CCC(C)(C)O)[C@H]1CC[C@@]2(O)C3=CC(=O)[C@@H]4C[C@@H](O)[C@@H](O)C[C@]4(C)[C@@H]3CC[C@]12C	-1.08%	–
Cc1[nH]nc2ccc(-c3cncc(OC[C@@H](N)Cc4c[nH]c5ccccc45)c3)cc12	–	inactive
CCOC(=O)c1cncn1[C@H](C)c1ccccc1	-0.103%	–
CSCC[C@@H](NC(=O)[C@@H](Cc1ccccc1)NC(=O)CNC(=O)CNC(=O)[C@@H](N)Cc1ccc(O)cc1)C(=O)O	4.31%	–
